Tgondii IFNg: T. gondii growth inhibition under IFN-gamma; Toxoplasma gondii growth in IFN-gamma-treated host cells; hits give low values; activity change, negative = inhibition, % (concentration not given with the values); 69,000 tested, 3.8% active; AID 1259416; in the data active means activity change below about -70%, passing the limit was not always enough;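 further: host cells are HeLa cells infected with Toxoplasma gondii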
* hit, by the source's call; i = inactive; ! = not confirmed by another sample. This excerpt belongs to a sample that is enriched for hits.

SMILES | Tgondii IFNg
CCOC(=O)c1ccc(NC(=O)CSc2nnc(CNc3ccc(F)cc3)o2)cc1 | -100*
CC(C)(C)c1cc(C(F)(F)F)nc(SCCCNC(=O)CCc2ccccc2)n1 | -74*
O=C(c1ccc2nc(NC(=O)C34CC5CC(CC(C5)C3)C4)sc2c1)N1CCCCC1 | -85*
CCCCOc1ccccc1-c1cc2c(=O)n(Cc3nc(-c4ccc(OC)cc4)oc3C)ccn2n1 | -60
CCOc1ccc2oc(C)c(C(=O)N3CCC4(CC3)CNC(=O)C4)c2c1 | 5
c1coc(Cn2ccnc2-c2ccc(-c3ccn[nH]3)o2)c1 | 4
Cc1nnsc1-c1nc(-c2ccc(Cl)s2)cs1 | -85*
O=C(Cn1ncc2c(N3CCCCC3)ncnc21)Nc1ccc(F)cc1F | 23
CCC(=O)N1CCCC(c2cnc(Nc3nccs3)cn2)C1 (stereo not given) | -29
CN(C)c1ncc2c(n1)[C@H]1CN(C(=O)c3ccccc3)C[C@@H]1S(=O)(=O)C2 | 1
COc1ccc(-c2nnc(-c3nc(NCc4cccc(C)c4)c4ccccc4n3)o2)cc1 | -48
Cc1ncc(-c2nc(C3CCNCC3)cc(=O)[nH]2)s1 | 4
CCCCN(C)C(=O)c1cnc(-c2noc3cc(NCC4CC4)ccc23)s1 | -82*
C[C@@H]1CN([C@@H](C)CO)C(=O)Cc2cc(NS(=O)(=O)c3ccc(Cl)cc3)ccc2O[C@@H]1CN(C)C(=O)Nc1ccc(C(F)(F)F)cc1 | -79*
Cc1nc(-c2ccccc2)sc1C(=O)N1CCCc2ccccc21 | -29
CCc1nc(C)sc1CNc1nc(CCN)nc2ccccc12 | -6
CCCN1CCN(C(=O)c2nc(-c3ccc(C)cc3)n3c2CCCCC3)CC1 | 240
Cc1ccc(NC2=CC(=O)c3sc(C)nc3C2=O)cc1 | -76*
Cc1cccc(CNC2=NCCNC23CCN(S(=O)(=O)c2ccc(C)c(C)c2)CC3)c1 | 13
Cc1ccc(NC(=O)CN2CCC3(CC2)N=C(c2ccc(F)cc2)C(=O)N3)cc1C | 1
C[C@@H]1CN([C@H](C)CO)C(=O)c2cc(NS(=O)(=O)c3ccc(Cl)cc3)ccc2O[C@@H](C)CCCCO[C@@H]1CN(C)C(=O)CCCN(C)C | -16
O=C(O)c1cccnc1NCC1CCCO1 (stereo not given) | -28
COC(=O)c1c(NCc2ccc(F)cc2F)c2cc(F)ccc2[nH]c1=O | 6
CN1CCN(C2=Nc3ccccc3Sc3ccc(Cl)cc32)CC1 | 9
Cn1c(=O)c2nc3ccccc3nc2n(C)c1=O | -13
SMILES | Tgondii IFNg
Cc1ccc(N(Cc2nc(-c3cccc(C)c3)oc2C)S(=O)(=O)c2cccs2)cc1 | -58
CCn1ccnc1CN1CCCN(c2ccccc2C)CC1 | -10
Cc1ccc(-c2nc(Cn3nnc(-c4nc(-c5ccncc5)no4)c3C)c(C)o2)cc1 | -68
C[C@H](CO)N1C[C@H](C)[C@H](CN(C)CC2CCCCC2)OCc2cnnn2CCCC1=O | 181
CCOc1ccc(C2c3[nH]c4ccccc4c3CCN2C(=O)c2ccc(OC)cc2)cc1 (stereo not given) | -76
COC[C@@H]1CN(C)C[C@@]12CCN(C(=O)/C=C/c1cccs1)C2 | 3
COc1cc([C@@H]2c3cc4c(cc3C(OC3O[C@@H]5COC(C)O[C@H]5[C@H](O)[C@H]3O)C3COC(=O)[C@@H]32)OCO4)cc(OC)c1O (stereo not given in full) | -70
Cc1cccc(CN2C[C@H]3[C@H](C(=O)Nc4ccccc4)CCS(=O)(=O)[C@H]3C2)c1 | -115*
Cc1cccc(-c2cc3nc(C)cc(=O)n3[nH]2)c1 | -21
COc1ccc(CCN2C(=O)CSC2c2ccc(OC)c(OC)c2)cc1OC (stereo not given) | -29
COC(=O)c1c(NCC(C)C)c2cccc(Cl)c2[nH]c1=O | -7
Cc1nc(Cl)c(Cc2ccccc2)c(N2CCCC2)n1 | 22
COc1ccc(-c2cc(C3CNC3)nc(C)n2)cc1 | -77*
CCCCC(=O)Nc1cc2nc(CCCC)n(Cc3ccccc3Cl)c2nc1C | -57
CC(=O)Nn1c(-c2ccccc2)cn2c(cc3sccc32)c1=O | i
CCOC(=O)c1cnc2ccccc2c1NCCO | 13
COc1ccc(-c2nc(N3CCN(c4cccc(C(F)(F)F)c4)CC3)c3ccccc3n2)cc1 | 6
CCCCOc1ccc(C(=O)NCCc2csc(-c3ccc(Cl)cc3)n2)cc1 | -49
Cc1cccc(-c2nc(Cn3nnc(C(=O)NCc4cccc(Cl)c4)c3C)c(C)o2)c1 | -97*
Cc1c(-c2ccccc2)nnn1-c1cc(Cl)cc(Cl)c1 | 52
CCc1cnc(-c2cccc(O)c2)nc1 | 17
COCC(=O)N1CC[C@H]2CN(Cc3ccccc3)S(=O)(=O)[C@@H]2CC1 | 23
CCn1c(CN2CC[C@@H](c3sccc3C)[C@H](O)C2)nc2ccccc21 | 11
Cc1oc(C2CCN(C(=O)Nc3cccc(F)c3C)CC2)nc1C(=O)N(C)C | -79*
CN1CCN(CC#N)C(=O)C12CCN(Cc1cnn(C)c1)CC2 | -8
SMILES | Tgondii IFNg
Cc1ccc(Nc2nc(C(=O)Nc3cc(Cl)ccc3C)nc3ccccc23)cc1 | 29
COC(=O)c1ccc(Cl)cc1NC(=O)c1c(-c2c(F)cccc2Cl)noc1C | -19
COc1cc(OC)nc(/C=C/c2ccccc2)n1 | -13
CC(C)c1ccc2c(c1)CCC1C(C)(CNC(=O)NC(C)(C)C)CCCC21C (stereo not given) | -104*
COCCN(Cc1cc2ccc(C)c(C)c2nc1Cl)C(=S)Nc1ccccc1Cl | -63
c1ccc(-c2noc(-c3ccc(N4CCC(N5CCCCC5)CC4)nc3)n2)cc1 | -14
Cc1cnc(C(=O)N2CCCCC2C2CCN(C(=O)Cc3csc(C)n3)CC2)cn1 (stereo not given) | 296
CC(C)(C)CN1CC2(CCN(C(=O)Cc3ccc(Cl)cc3)C2)C1 | 3
COc1cccc(-c2noc(-c3c(O)c4ccc(F)cc4n(C)c3=O)n2)c1 | 66
COc1ccc(C)cc1Nc1nc(-c2nnc(-c3ccc(Cl)cc3)o2)nc2ccccc12 | 89
CC(=O)N1CCc2[nH]c3ccc(C(=O)NCc4ccc(N5CCCC5)cc4)cc3c2C1 | i
O=C1CC[C@@H](NC(=O)c2nc3nc4c(c(=O)n3[nH]2)CCC4)[C@H](c2ccsc2)N1 | 43
CN(Cc1cccc2ncccc12)Cc1cnn2cccnc12 | 2
Cc1cc(-n2cccn2)ccc1-c1nccn1CCc1cnc[nH]1 | -6
Cc1ccccc1NC(=O)c1nnn(Cc2nc(-c3ccc(Cl)cc3)oc2C)c1C | -45
COc1ccc(/C=C/C(=O)N2CCCC(c3nc(C)ncc3Cc3ccccc3)C2)cc1 (stereo not given) | -5
Cn1[nH]c(=O)c(=O)[nH]c1=S | 24
C=CCN1CC[C@@H]2OC[C@H](C(=O)NCc3cnc(C)cn3)C[C@H]2C1 | 3
O=C(Nc1cccc(Cn2cncn2)c1)c1cc(-c2ccccn2)nc2ccccc12 | -29
C[C@@H](CNc1nc2c(c(=O)[nH]1)CCCC2)NC(=O)c1cccc2[nH]c(C(F)(F)F)nc12 | 14
CCCC(=O)Nc1cccc(C(=O)NC(C)Cc2cnccn2)c1 (stereo not given) | 2
Cc1ccc(/C=C/C(=O)N2CCCC(c3nc(CCNC(=O)C4CC4)cs3)C2)cc1 (stereo not given) | -67
Cc1ccc2c(c1)C(=O)CC1(CCN(C(=O)C3CCCC3)CC1)O2 | -4
CCCOc1ccc2nc(NC(=O)OC)[nH]c2c1 | -73*!
Cc1[nH]c2ccccc2c1CCNCc1ccc(/C=C/C(=O)NO)cc1 | -82*!
S=C1NC2(CCCCC2)C2CCCCC2O1 (stereo not given) | 0
COc1ccc2c(c1)NC1(CCN(S(=O)(=O)c3ccc(Cl)cc3)CC1)c1cccn1-2 | 5

Compound activity deposited in PubChem by Broad Institute.
